In the library only some 21% were active in any assay of this set; here they are far more common.
AMA1-RON2 inh – qHTS for Inhibitors of AMA1-RON; Towards Development of Antimalarial Drug Lead: Primary Screen. Potency, µM (doses to about 58.2 µM), hits mostly inhibitors. 360,000 compounds, 0.2% hits. Plasmodium falciparum AMA1 (3D7) - RON2 peptide interaction. AlphaScreen AMA1-biotinylated RON2 peptide binding; also: nearly all actives have a fitted effect of over 45% in size
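AMA1 (3D7) with his tag at 25 nM final met compounds first, then biotinylated RON2 peptide at 25 nM; detection used donor plus acceptor beads, 10 µg/mL apiece, read by AlphaScreen after 30 min at room temperature.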
CHX counter – Cycloheximide Counterscreen for Small Molecule Inhibitors of Shiga Toxin; cell reporter, cycloheximide protein synthesis inhibition counterscreen; max response, %; 300,000 compounds, 12% hits; in the data active = max response mostly above about 13%, no sharp cut-off; inactive = mostly below about 14%; also: read at 38.3 µM for the half of the compounds with a filed dose
Shiga inhibitor – A qHTS for Small Molecule Inhibitors of Shiga Toxin; Vero cells, Shiga toxin protein synthesis inhibition reporter; inhibition, % at 38.7 µM; 290,000 compounds, 9.2% hits; AID 2315, 2010; in the data active = inhibition mostly above about 28%, no sharp cut-off; inactive = mostly below about 43%
Pf growth 48h – Primary qHTS for delayed death inhibitors of the malarial parasite plastid, 48 hour incubation; 310,000 compounds, 5.9% hits; P. falciparum luciferase growth in erythrocytes, 48 h; AID 504832, 2011; Potency, µM (titrated, usually from 28.7 µM), usual class: inhibitors
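First compound was added to culture medium, then infected red cells at 0.1% parasitemia and 2% hematocrit (final). After incubation at 37 C under 5% CO2, luciferase detection reagent was dispensed and light output recorded.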
HCV inh – qHTS Assay for Inhibitors of Hepatitis C Virus (HCV). Potency, µM (titrated, usually from 41.8 µM), actives largely listed as inhibitors. 340,000 compounds, 3.4% hits. AID 651820, 2012. Huh7.5.1 HCVcc-Cre infection, luciferase reporter, 44 h
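Seed cells (1,000/well) for 4 h; treat with compound and infect with HCVcc-Cre, moi about 0.5. Incubate 44 h, then detect luciferase activity.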
Pf growth 96h – Primary qHTS for delayed death inhibitors of the malarial parasite plastid, 96 hour incubation | P. falciparum luciferase reporter growth, 96 h | Potency, µM (series often up to 28.7 µM), most hits filed as inhibitors | 320,000 compounds, 6.9% hits | AID 504834, 2011
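Delayed-death screen, second-generation endpoint: infected erythrocytes, 2% hematocrit, 0.05% parasitemia final; 96 hours at 37 C, 5% CO2; luciferase detection reagent; luminescence decrease equals reduced growth.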
Each line names hits and unclear results; the compound was inactive in the other large screens. Unless noted, calls follow the shape of the dose curve; as a rule, active = well fitted curve in the direction sought with a large enough effect; inconclusive = small, poorly fitted or top-dose-only effect, or another doubt; inactive = no such curve, though single readings can be large; an effect the other way counts as inactive or inconclusive.

COc1ccc(F)cc1-c1cc(NC=O)c2ncc(-c3cccc(C(F)(F)F)c3)n2c1	none (no result: CHX counter, Shiga inhibitor, Pf growth 48h, HCV inh, Pf growth 96h)
Cc1nc(-c2ccc(NC(=O)c3ccccc3Br)cc2)cs1	CHX counter 55, Shiga inhibitor 57, HCV inh inconclusive
CCCCCCSc1cc(-c2nc3ccc(Cl)cn3c2NCCCC)ccc1OC	Pf growth 48h inconclusive (no result: CHX counter, Shiga inhibitor)
C#CCOC(=O)CN1C(=O)c2cccc3cccc(c23)C1=O	CHX counter 17.8, Pf growth 96h inconclusive
C=CCNc1nc(C(=O)OCC(=O)Nc2c(Cl)cccc2C(F)(F)F)cs1	none (no result: CHX counter, Shiga inhibitor)
CC(=O)c1c(C)nc(-c2ccccc2)nc1NC(=O)C(C)C	none (no result: Pf growth 48h, Pf growth 96h)
Cn1c(N2CCN(C(c3ccccc3)c3ccccc3)CC2)nc2c1c(=O)[nH]c(=O)n2C	Pf growth 48h inconclusive, Pf growth 96h inconclusive
CC1CCC(NC(=O)CCCn2sc3ccccc3c2=O)CC1 (stereo unspecified)	CHX counter 22
CC(=O)Nc1ccccc1N(CC(O)Cn1c2ccccc2c2ccccc21)S(=O)(=O)c1ccc(C)cc1 (stereo unspecified)	Pf growth 48h inconclusive, HCV inh 11µM, Pf growth 96h inconclusive
O=C(NCC(c1ccco1)N1CCN(c2ccccc2F)CC1)OCc1ccccc1 (stereo unspecified)	CHX counter 20.6, Pf growth 48h inconclusive, Pf growth 96h inconclusive
CC1(C)Cc2nc3sc4c(SCC(=O)NCc5ccco5)ncnc4c3cc2CO1	CHX counter 51, Shiga inhibitor 99, HCV inh 14µM (no result: Pf growth 96h)
CN(c1cccc(NC(=O)COc2ccc(Cl)cc2Cl)c1)S(C)(=O)=O	CHX counter 19, Shiga inhibitor 54
COc1cc(C(=O)NCCC(=O)NC2CCCCC2)cc(OC)c1OC	Pf growth 96h 9.3µM
CC(=O)Nc1ccc(N2C(=O)c3cccc4c(O)ccc(c34)C2=O)cc1	none
CC(C)NC(=O)c1cc(C2CCCCN2C(=O)c2ccc(C#N)cc2)on1 (stereo unspecified)	none (no result: CHX counter, Shiga inhibitor, Pf growth 48h, HCV inh, Pf growth 96h)
COc1ccc(S(=O)(=O)NC(C(=O)OCC(=O)Nc2ccc(N3CCOCC3)cc2)C(C)C)cc1 (stereo unspecified)	none (no result: CHX counter, Shiga inhibitor, Pf growth 48h, Pf growth 96h)
c1cncc(-c2noc(-c3ccc4ccccc4c3)n2)c1	CHX counter 27, Shiga inhibitor 102, HCV inh inconclusive
N#Cc1cc2c(N)c(C(=O)Nc3ccccc3)sc2nc1N	CHX counter 36, Shiga inhibitor 90 (no result: AMA1-RON2 inh)
Cc1cc(=O)oc2cc(NC(=O)Cc3ccccc3)ccc12	Shiga inhibitor 45
Cc1c(Cl)cccc1NC(=O)CC1Oc2ccccc2NC1=O (stereo unspecified)	none
O=C(c1ccccn1)N1CCCC(N2CCN(c3cccc(C(F)(F)F)c3)CC2)C1 (stereo unspecified)	CHX counter 19.9, Shiga inhibitor 41.3, Pf growth 48h inconclusive
Cc1cc(C(=O)CN2C(=O)NC(c3ccccc3)(c3ccccc3)C2=O)c(C)n1Cc1ccccc1	Pf growth 48h inconclusive, Pf growth 96h 8.28µM
COc1ccccc1OCC(=O)/C=C1/N(C)c2ccccc2C1(C)C	Pf growth 48h inconclusive, HCV inh 10µM, Pf growth 96h inconclusive
CCN(CC(=O)Nc1cccc(OC)c1)CC(=O)Nc1ccc(C)cc1Cl	HCV inh inconclusive
O=C(COC(=O)Cc1c(F)cccc1Cl)Nc1nnc(-c2ccccc2)o1	none (no result: CHX counter, Shiga inhibitor)
COc1ccccc1C(=O)NCCC(=O)N(C)CC(=O)Nc1ccc(N2CCOCC2)cc1	none (no result: CHX counter, Shiga inhibitor)
O=C(NCCc1c[nH]c2ccccc12)c1c(Cl)nc2sccn12	CHX counter 22.8
Cc1ccc(NC(=O)COc2ccccc2C=O)cc1Cl	CHX counter 26
O=C(CNc1cccc([N+](=O)[O-])c1)N/N=C/c1ccc([N+](=O)[O-])o1	Pf growth 48h inconclusive, HCV inh inconclusive
CC1=C(C(=O)OC(C)C)C(c2ccc(C)o2)C(C(=O)OC(C)C)=C(C)N1	Pf growth 48h 10µM, Pf growth 96h inconclusive
Cc1c(Cl)cccc1NC(=S)N1CCN(C(=O)C2CCCO2)CC1 (stereo unspecified)	none
CN(c1cccc(NC(=O)COc2ccccc2)c1)S(C)(=O)=O	CHX counter 43, Shiga inhibitor 75
Cc1ccc(N2C(=O)C3ON(c4ccccc4)C(c4ccncc4)C3C2=O)cc1 (stereo unspecified)	none (no result: Pf growth 96h)
COc1ccc(CCNC(=O)c2cc3c(=O)n4ccccc4nc3n(CCCN3CCOCC3)c2=N)cc1OC	Pf growth 48h 2.3µM, HCV inh inconclusive, Pf growth 96h 2.1µM
O=C(c1cccs1)N1CCc2ccccc2C1	none
CCn1ccnc1CN(C)Cc1cn(C)nc1-c1ccccc1F	Pf growth 96h 9.3µM
C=C1CC2C(=O)N(Cc3ccccc3)C(C(=O)O)C1N2C(=O)OC(C)(C)C (stereo unspecified)	none (no result: AMA1-RON2 inh, Pf growth 48h, HCV inh, Pf growth 96h)
c1ccc(OCc2ccc(CCCN3CCOCC3)cc2)cc1	CHX counter 26, Shiga inhibitor 28 (no result: HCV inh)
CCn1c(CC(=O)Nc2ccc(C)cc2)nnc1SCC(=O)N1CCOCC1	none
COc1ccccc1N=Cc1nc(-c2ccccc2)oc1OC(C)=O	none
COc1ccc(-n2c(SCC(=O)Nc3cc(C)on3)nc3c(c2=O)SC(C)C3)cc1 (stereo unspecified)	none (no result: CHX counter, Shiga inhibitor, Pf growth 48h, HCV inh, Pf growth 96h)
COc1cccc(/C=C2\N=C(C3CCCCC3)OC2=O)c1OC	CHX counter 52, Pf growth 96h inconclusive
COC(=O)c1ccccc1CSc1nsc(C)c1C#N	none
CCOC(=O)c1ccc(S(=O)(=O)NCC(c2ccc(N(C)C)cc2)c2c[nH]c3ccccc23)cc1 (stereo unspecified)	AMA1-RON2 inh 14µM
COCCN1CCN(c2c3c(nc4cc(-c5cccc(F)c5)nn24)CCC3)CC1	Pf growth 48h inconclusive, Pf growth 96h inconclusive
CC(=O)Nc1cc(C)nn1-c1nc2ccccc2s1	CHX counter 33.1, Shiga inhibitor 52.2, HCV inh inconclusive
Cc1ccc(S(=O)(=O)N2C3CC(c4ccccc4)N(S(=O)(=O)c4cccc(Cl)c4)CC3C(=O)C[C@H]2c2ccccc2)cc1 (stereo partly specified)	none (no result: CHX counter, Shiga inhibitor, Pf growth 48h, HCV inh, Pf growth 96h)
O=C(NCc1cccs1)C(=O)NCC(c1ccco1)N1CCN(c2ccc(F)cc2)CC1 (stereo unspecified)	AMA1-RON2 inh inconclusive, Pf growth 48h inconclusive, HCV inh 22.4µM, Pf growth 96h inconclusive
CC(C)c1ccc2nc(SCC(=O)NCC3CCCO3)c(C#N)cc2c1 (stereo unspecified)	Shiga inhibitor 71, HCV inh inconclusive
C=CCOc1cccc(/C=C2\C(=O)N(Cc3ccc(C)cc3)C(C)=C2C(=O)OC)c1	AMA1-RON2 inh inconclusive, Pf growth 48h 14.7µM, Pf growth 96h 6.57µM
COC(=O)c1sc(NC(=S)NNC(=O)c2c(Br)c(C)nn2C)c(C(=O)OC)c1C	Pf growth 96h inconclusive
Brc1cccc(CN2CCCCCC2)c1	AMA1-RON2 inh inconclusive

Screens as filed in PubChem.
